From PubChem BioAssay (NCATS)
Records with an inconclusive call do not appear. Calls of active or inactive are those of the source. Calls come from the whole dose curve; as a rule, active = well fitted inhibition curve with a large enough effect; inconclusive = small, poorly fitted or top-dose-only effect; inactive = flat fitted curve, though single readings scatter.

How the values were obtained:
Assay in all cases: qHTS profiling for inhibitors of Plasmodium falciparum proliferation (AID 504749); note: nearly all actives have a fitted effect of over 60% in size
Settings in all cases: P. falciparum in erythrocytes, SYBR Green DNA, 72 h; series mostly up to 28.7 µM
DFO2036 = system: DFO2036
How it was run: (§1)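 SYBR Green fluorescence (ex 485 nm, em 535 nm) reports parasite DNA after 72 h compound exposure of infected red cells at 0.3% parasitemia, 2.5% hematocrit; signal normalized to 0.29 uM artemisinin and vehicle wells.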

DIV30 = system: DIV30
How it was run: as §1

Dd2 = system: Dd2
How it was run: as §1

ICS = system: ICS
How it was run: as §1

JCK = system: JCK
How it was run: as §1

N140 = system: N140
How it was run: as §1

PC15 = system: PC15
How it was run: as §1

SC27B = system: SC27B
How it was run: as §1

ECU = system: ECU
How it was run: as §1

FAB9 = system: FAB9
How it was run: as §1

HB3 = system: HB3
How it was run: as §1

P93_24 = system: P93_24
How it was run: as §1

PAD = system: PAD
How it was run: as §1

PC26 = system: PC26
How it was run: as §1

PC49 = system: PC49
How it was run: as §1

DIV17 = system: DIV17
How it was run: as §1

P94_40 = system: P94_40
How it was run: as §1

DIV14 = system: DIV14
How it was run: as §1

GB4 = system: GB4
How it was run: as §1

TAB109 = system: TAB109
How it was run: as §1

Measured: Potency
Potency is the fitted concentration of half-maximal effect.

Cc1ccc2c(Br)cc(Br)c(O)c2n1
active: DFO2036 10 µM | DIV30 16.9 µM | Dd2 11.2 µM | ICS 11.2 µM | JCK 10 µM | N140 10 µM | SC27B 11.2 µM
inactive: PC15

CCC(C(=O)OCCOCCN(CC)CC)c1ccccc1 (centres undefined)
not listed: Dd2 | DIV17 | P94_40 | DIV14 | GB4 | TAB109
inactive: all other assays above

CN1CCC[C@@H]1CCO[C@](C)(c1ccccc1)c1ccc(Cl)cc1
inactive: DFO2036 | DIV30 | ECU | FAB9 | HB3 | JCK | P94_40 | PAD | PC26 | SC27B
active: DIV17 6.75 µM | ICS 10 µM

CC(=O)Nc1ncc([N+](=O)[O-])s1
not listed: DIV17
inactive: all other assays above

CCCCCCCCCCCCOCCOCCOCCOCCOCCOCCOCCOCCOCCO
active: Dd2 12.6 µM
inactive: DFO2036 | DIV30 | FAB9 | JCK | PC26 | PC49

COc1ccc2c(c1)c1c3n2CCN(C)C3=NCC1
not listed: DIV17
inactive: all other assays above

CCc1ccc(C(=O)C(C)CN2CCCCC2)cc1 (centres undefined)
not listed: P93_24 | DIV17
inactive: all other assays above

CCNC(=O)/C=C/c1cccc(Br)c1
not listed: DIV14 | TAB109
inactive: all other assays above

CN1CCN(CCC(=O)N2c3ccccc3Sc3ccc(C(F)(F)F)cc32)CC1
active: DIV14 8.49 µM | DIV17 8.49 µM | ICS 7.08 µM
inactive: DFO2036 | FAB9 | HB3 | JCK | P94_40 | SC27B

CCN(CC)CCOC(=O)C1(c2ccccc2)CCCC1
active: Dd2 8.91 µM
not listed: ICS | JCK | PC15 | P93_24 | PC49 | DIV17 | DIV14 | GB4
inactive: all other assays above

NCc1ccccc1Sc1ccccc1CO
active: DIV14 13.5 µM | Dd2 10 µM | ICS 8.91 µM
inactive: DFO2036 | ECU | FAB9 | HB3 | JCK | PC49 | SC27B

C/C=C/c1ccc(O)c(OC)c1
not listed: DIV30 | ICS | P93_24 | DIV14
inactive: all other assays above

CC(=O)NCCCCCC(=O)O
not listed: PC26 | DIV17
inactive: all other assays above

C#C[C@]1(OC(C)=O)CC[C@H]2[C@@H]3CCC4=C/C(=N/O)CC[C@@H]4[C@H]3CC[C@@]21CC
not listed: PC26 | DIV17 | DIV14
inactive: all other assays above

CC1(COc2ccc(CC3SC(=O)NC3=O)cc2)CCCCC1 (centres undefined)
not listed: DIV17
inactive: all other assays above

CN(C)C(=O)Nc1ccc(Cl)c(Cl)c1
active: DIV14 3.01 µM | DIV17 4.78 µM | PC49 3.55 µM
inactive: DFO2036 | ECU | FAB9 | JCK | P94_40 | TAB109

CCOc1ccccc1OCCN[C@H](C)Cc1ccc(OC)c(S(N)(=O)=O)c1
not listed: DIV17 | GB4
inactive: all other assays above

COc1ccc(C(Cl)=C(c2ccc(OC)cc2)c2ccc(OC)cc2)cc1
inactive: DIV17 | DIV30 | GB4 | PC15 | PC26
active: DFO2036 17.8 µM | ECU 2.24 µM | N140 15.8 µM | P94_40 11.2 µM | TAB109 3.55 µM

NC(N)=NN=C(/C=C/c1ccc([N+](=O)[O-])o1)/C=C/c1ccc([N+](=O)[O-])o1
active: DFO2036 11.2 µM | DIV14 7.57 µM | DIV17 7.57 µM | Dd2 2.82 µM | ECU 12.6 µM | HB3 2.24 µM | ICS 2 µM | N140 10 µM | P93_24 12.6 µM | PAD 10 µM | PC49 11.2 µM | TAB109 7.08 µM

CN(Cc1ccc(C(C)(C)C)cc1)Cc1cccc2ccccc12
not listed: Dd2 | ICS | HB3 | P93_24 | P94_40 | DIV14
inactive: all other assays above

CC(C)Nc1cccnc1N1CCN(C(=O)c2cc3cc(NS(C)(=O)=O)ccc3[nH]2)CC1
active: DIV14 0.379 µM | DIV17 1.07 µM | ICS 7.94 µM
not listed: DIV30 | Dd2 | P93_24
inactive: all other assays above

CCOC(=O)Nc1ccc2c(c1)N(C(=O)CCN1CCOCC1)c1ccccc1S2
not listed: DIV17
inactive: all other assays above

Cc1cccc(C)c1NC(=O)CN1CCCCCC1
not listed: DIV30 | DIV17 | GB4
inactive: all other assays above

CCCCNc1ccc(C(=O)OCCOCCOCCOCCOCCOCCOCCOCCOCCOC)cc1
not listed: DIV14
inactive: all other assays above

Cc1cc(CC(=O)O)c(C)n1-c1ccc(Cl)cc1
active: DIV17 16.9 µM | ICS 8.91 µM
inactive: DFO2036 | FAB9 | HB3 | JCK | PC15 | TAB109

CCC(CC)(CC(=O)Nc1cccc(/C=C/c2nc(C3CCC3)cs2)c1)C(=O)O
not listed: ICS | DIV17
inactive: all other assays above

C[N+]1(C)CCC(=C(c2ccccc2)c2ccccc2)CC1
not listed: ICS | PC15 | FAB9 | HB3 | DIV17 | DIV14 | GB4
inactive: all other assays above

CC(C)(C)NC[C@H](O)COc1cccc2c1CCCC2=O
not listed: DIV14 | GB4
inactive: all other assays above

CN1CCN(C2=Nc3cc(F)ccc3Cc3ccccc32)CC1
inactive: DFO2036 | DIV30 | ECU | FAB9 | HB3 | JCK | PC15 | PC26 | PC49 | TAB109
active: Dd2 14.1 µM

COc1cc([C@H]2Oc3cc([C@H]4Oc5cc(O)cc(O)c5C(=O)[C@@H]4O)ccc3O[C@@H]2CO)ccc1O
active: DIV30 19 µM | ICS 8.91 µM
inactive: DFO2036 | Dd2 | ECU | FAB9 | HB3 | JCK | PC49 | TAB109
